Results on 16 targets are retold here after the supplement of paper PMC12067093, “Discovery and optimisation of a covalent ligand for TRIM25 and its application to targeted protein ubiquitination” (Chemical Science, 2025).

About 21,000 targets were measured; listed, in parts, are those with the largest changes and a random draw of the rest.
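Further: competitive profiling in live THP-1 cells: cysteine peptides tagged with an iodoacetamide desthiobiotin (IA-DTB) probe, intensity after compound treatment relative to DMSO-treated cells.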

UniProt P49736, sequence (P49736 whole entry, looked up): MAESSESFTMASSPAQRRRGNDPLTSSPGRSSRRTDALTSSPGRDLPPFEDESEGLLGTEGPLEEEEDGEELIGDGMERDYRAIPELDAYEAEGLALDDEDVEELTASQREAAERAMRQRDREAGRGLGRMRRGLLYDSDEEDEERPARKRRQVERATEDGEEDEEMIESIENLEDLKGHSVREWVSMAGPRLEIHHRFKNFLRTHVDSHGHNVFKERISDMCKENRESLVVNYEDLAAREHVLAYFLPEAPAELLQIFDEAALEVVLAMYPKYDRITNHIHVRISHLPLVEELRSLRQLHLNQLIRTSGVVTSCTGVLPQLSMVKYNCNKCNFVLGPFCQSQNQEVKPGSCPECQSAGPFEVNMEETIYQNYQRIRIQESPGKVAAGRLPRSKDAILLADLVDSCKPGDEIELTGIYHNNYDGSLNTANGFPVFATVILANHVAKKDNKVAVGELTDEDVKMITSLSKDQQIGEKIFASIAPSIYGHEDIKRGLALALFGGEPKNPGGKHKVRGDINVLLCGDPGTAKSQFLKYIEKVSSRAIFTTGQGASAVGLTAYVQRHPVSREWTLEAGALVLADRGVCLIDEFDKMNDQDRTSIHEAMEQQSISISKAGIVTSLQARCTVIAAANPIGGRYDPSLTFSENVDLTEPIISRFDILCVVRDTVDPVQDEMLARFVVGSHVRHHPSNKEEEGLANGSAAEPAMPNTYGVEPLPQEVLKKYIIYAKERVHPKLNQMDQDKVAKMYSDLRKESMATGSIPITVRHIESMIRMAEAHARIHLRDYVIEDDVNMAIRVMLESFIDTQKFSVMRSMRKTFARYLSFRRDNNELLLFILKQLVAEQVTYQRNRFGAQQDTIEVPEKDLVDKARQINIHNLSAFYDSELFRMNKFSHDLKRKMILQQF
UniProt Q9BTC8, sequence (Q9BTC8 whole entry, looked up): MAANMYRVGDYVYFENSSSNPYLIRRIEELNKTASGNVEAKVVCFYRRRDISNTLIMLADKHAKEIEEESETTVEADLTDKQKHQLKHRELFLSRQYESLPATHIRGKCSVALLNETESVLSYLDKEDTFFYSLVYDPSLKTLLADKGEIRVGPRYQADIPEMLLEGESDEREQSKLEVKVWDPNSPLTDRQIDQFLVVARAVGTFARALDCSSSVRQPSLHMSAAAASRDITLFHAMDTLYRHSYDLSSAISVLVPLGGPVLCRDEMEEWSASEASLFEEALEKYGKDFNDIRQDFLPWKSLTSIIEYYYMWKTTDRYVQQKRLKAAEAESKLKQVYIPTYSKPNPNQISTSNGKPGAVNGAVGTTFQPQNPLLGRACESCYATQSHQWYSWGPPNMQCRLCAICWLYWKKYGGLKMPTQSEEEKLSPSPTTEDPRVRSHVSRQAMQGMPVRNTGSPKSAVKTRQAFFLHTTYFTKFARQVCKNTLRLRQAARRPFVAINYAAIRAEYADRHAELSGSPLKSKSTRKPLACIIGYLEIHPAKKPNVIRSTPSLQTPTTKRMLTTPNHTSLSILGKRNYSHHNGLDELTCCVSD
UniProt O60449, sequence (O60449 whole entry, looked up): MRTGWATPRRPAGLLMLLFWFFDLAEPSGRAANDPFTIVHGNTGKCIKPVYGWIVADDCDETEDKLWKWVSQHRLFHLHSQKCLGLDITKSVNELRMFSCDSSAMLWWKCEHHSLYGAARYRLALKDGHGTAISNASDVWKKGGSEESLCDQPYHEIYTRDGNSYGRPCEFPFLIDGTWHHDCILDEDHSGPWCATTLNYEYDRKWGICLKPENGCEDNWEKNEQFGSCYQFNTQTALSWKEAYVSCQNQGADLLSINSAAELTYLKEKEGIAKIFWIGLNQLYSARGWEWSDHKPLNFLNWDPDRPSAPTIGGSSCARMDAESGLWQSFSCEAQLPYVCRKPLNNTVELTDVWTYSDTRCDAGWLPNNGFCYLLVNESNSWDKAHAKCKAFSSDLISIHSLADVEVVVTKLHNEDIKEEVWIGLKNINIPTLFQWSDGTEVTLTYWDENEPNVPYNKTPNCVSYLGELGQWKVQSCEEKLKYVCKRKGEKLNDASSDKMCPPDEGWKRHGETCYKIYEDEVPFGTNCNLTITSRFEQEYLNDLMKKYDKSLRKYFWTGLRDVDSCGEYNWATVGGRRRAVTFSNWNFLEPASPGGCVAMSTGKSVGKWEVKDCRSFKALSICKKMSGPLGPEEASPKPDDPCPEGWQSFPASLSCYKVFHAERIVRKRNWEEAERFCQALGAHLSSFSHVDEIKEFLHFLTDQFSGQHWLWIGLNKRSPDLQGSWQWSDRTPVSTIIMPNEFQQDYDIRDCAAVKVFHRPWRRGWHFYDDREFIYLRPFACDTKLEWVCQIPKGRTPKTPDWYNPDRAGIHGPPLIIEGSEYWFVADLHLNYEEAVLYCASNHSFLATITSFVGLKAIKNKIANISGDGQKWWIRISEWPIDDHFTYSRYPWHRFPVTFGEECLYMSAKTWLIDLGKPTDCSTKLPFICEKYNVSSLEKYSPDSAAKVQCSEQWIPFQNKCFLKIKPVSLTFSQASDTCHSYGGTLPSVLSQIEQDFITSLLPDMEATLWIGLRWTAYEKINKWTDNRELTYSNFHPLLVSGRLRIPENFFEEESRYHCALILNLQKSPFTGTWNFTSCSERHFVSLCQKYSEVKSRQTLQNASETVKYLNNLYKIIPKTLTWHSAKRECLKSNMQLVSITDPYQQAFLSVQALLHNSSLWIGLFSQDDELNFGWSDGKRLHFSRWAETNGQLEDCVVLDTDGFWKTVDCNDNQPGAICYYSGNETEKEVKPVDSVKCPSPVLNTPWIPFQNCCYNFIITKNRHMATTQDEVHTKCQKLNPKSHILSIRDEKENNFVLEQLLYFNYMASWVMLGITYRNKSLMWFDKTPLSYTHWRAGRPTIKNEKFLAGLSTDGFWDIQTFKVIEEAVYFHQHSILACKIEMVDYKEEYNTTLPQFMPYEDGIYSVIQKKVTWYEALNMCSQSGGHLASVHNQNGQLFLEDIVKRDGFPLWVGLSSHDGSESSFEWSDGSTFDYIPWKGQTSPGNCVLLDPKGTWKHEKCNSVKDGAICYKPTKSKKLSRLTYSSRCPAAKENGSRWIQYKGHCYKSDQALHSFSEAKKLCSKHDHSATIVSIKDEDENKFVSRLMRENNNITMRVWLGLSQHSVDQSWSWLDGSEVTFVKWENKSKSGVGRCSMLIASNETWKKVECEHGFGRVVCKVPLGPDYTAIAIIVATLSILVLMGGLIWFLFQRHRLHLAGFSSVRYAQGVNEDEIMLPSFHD
UniProt Q9BQG0, sequence (Q9BQG0 whole entry, looked up): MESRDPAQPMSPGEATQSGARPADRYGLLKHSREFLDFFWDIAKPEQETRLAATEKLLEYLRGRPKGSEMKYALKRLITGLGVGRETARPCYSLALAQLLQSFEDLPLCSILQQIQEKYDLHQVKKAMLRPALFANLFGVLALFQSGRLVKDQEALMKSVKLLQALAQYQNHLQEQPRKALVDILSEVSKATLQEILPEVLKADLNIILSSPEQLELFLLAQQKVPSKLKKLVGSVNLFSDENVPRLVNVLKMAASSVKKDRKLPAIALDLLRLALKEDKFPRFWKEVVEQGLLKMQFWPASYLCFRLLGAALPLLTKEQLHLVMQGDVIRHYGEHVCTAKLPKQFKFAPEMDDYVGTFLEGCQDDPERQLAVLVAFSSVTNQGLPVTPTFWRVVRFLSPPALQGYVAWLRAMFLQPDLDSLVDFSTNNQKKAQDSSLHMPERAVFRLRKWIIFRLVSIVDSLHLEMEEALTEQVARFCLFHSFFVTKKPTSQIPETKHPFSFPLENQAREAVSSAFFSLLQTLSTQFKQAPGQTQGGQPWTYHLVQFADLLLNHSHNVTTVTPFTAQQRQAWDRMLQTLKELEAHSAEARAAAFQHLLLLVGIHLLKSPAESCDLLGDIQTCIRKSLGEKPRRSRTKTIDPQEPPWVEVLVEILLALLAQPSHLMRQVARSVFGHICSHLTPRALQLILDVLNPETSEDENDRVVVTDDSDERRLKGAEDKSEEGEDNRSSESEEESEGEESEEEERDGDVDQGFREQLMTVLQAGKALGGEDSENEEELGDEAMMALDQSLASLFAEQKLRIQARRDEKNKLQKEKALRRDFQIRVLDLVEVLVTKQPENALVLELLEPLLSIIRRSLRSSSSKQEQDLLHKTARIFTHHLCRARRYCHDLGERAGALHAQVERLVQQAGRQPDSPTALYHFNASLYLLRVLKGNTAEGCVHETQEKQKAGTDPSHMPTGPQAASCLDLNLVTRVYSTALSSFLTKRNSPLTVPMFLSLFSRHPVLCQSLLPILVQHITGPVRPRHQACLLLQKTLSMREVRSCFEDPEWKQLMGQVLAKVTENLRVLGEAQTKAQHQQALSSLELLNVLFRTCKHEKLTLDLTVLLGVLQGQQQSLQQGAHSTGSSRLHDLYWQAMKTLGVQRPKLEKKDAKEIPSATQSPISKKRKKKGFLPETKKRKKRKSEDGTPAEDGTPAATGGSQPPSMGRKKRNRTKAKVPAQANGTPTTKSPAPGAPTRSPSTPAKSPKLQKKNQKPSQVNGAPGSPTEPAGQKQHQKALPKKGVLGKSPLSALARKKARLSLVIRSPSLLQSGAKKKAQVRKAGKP
UniProt Q96L50, sequence (Q96L50 whole entry, looked up): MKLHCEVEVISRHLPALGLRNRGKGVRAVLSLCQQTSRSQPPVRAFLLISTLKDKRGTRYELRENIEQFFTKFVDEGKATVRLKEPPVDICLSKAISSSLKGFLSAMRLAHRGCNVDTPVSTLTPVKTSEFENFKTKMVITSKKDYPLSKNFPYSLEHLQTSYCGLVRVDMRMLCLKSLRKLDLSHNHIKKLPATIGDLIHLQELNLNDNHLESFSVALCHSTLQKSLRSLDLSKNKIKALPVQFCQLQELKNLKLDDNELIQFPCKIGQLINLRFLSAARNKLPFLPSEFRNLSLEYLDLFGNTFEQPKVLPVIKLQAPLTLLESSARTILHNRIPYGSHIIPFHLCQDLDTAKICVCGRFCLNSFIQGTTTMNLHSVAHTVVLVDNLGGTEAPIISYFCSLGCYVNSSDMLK

Compound in this assay: Cc1cc(ccc1-c1ccccc1)C(=O)N1CCCN(CC1)C(=O)CCl [compound 10]
Nature of the assay: probe-labelled cysteine peptide fold change vs DMSO (competition) (log2 fold change); higher = less target engagement (more negative = stronger competition). The settings on record: 50 µM; THP-1; incubation time: 4 h.
As to “MTA3_Q9BTC8_109_CSVALLNETESVLSYLDK (UniProt Q9BTC8)”, the “probe-labelled cysteine peptide fold change” value came out at 0.971.

On to “MYADM_Q96S97_279_SRDVSCSR (UniProt Q96S97)”, for which the “probe-labelled cysteine peptide fold change” value stood at 1.22.

Turning to “MADD_Q8WXG6_1489_LINMTYCPK (UniProt Q8WXG6)”, the “probe-labelled cysteine peptide fold change” value was -1.56.

Turning to “MYCBP2_O75592_3241_DTICELCGESHPYPVTYHMR (UniProt O75592)”, the “probe-labelled cysteine peptide fold change” value is -0.18.

Regarding “MGAT2_Q10469_386_KTCRPSTQSAQIESLLNNNK (UniProt Q10469)”, the “probe-labelled cysteine peptide fold change” value was -0.657.

With “MACF1_Q9UPN3_3109_EIACGAQSEPFPCMTPRPEGLHYQESDGK (UniProt Q9UPN3)”, the “probe-labelled cysteine peptide fold change” value is -0.619.

Consider “LY75_O60449-2_1697_NQCTDHGADMISIHNEEENAFILDTLK (UniProt O60449)”, for which the “probe-labelled cysteine peptide fold change” value came to 0.022.

As for “MED13_Q9UHV7_681_NQCLSAIASDAEQEPK (UniProt Q9UHV7)”, the “probe-labelled cysteine peptide fold change” value came to 0.0925.

For the target “MCM2_P49736_406_DAILLADLVDSCK (UniProt P49736)”, the “probe-labelled cysteine peptide fold change” value was 0.3.

Take “MYD88_Q99836_168_FDAFICYCPSDIQFVQEMIR (UniProt Q99836)”: the “probe-labelled cysteine peptide fold change” value is -1.05.

With “MYBBP1A_Q9BQG0_890_RYCHDLGER (UniProt Q9BQG0)”, the “probe-labelled cysteine peptide fold change” value stood at 0.125.

On to “LRR1_Q96L50_5_LHCEVEVISR (UniProt Q96L50)”, for which the “probe-labelled cysteine peptide fold change” value amounted to 0.0535.

For “MTHFD1_P11586_236_GEWIKPGAIVIDCGINYVPDDK (UniProt P11586)”, the “probe-labelled cysteine peptide fold change” value came out at 0.298.

As for “LGALS3_P17931_173_VIVCNTK (UniProt P17931)”, the “probe-labelled cysteine peptide fold change” value was -0.00184.

As for “LILRB4_Q8NHJ6_330_SSPAADVQGENFCAAVK (UniProt Q8NHJ6)”, the “probe-labelled cysteine peptide fold change” value was -0.214.

For “MAPK9_P45984_177_TACTNFMMTPYVVTR (UniProt P45984)”, the “probe-labelled cysteine peptide fold change” value is -1.64.
